Inhibition data for 35 compounds are collected here from ChEMBL document CHEMBL1157539, “Thousands of chemical starting points for antimalarial lead identification” (Nature, 2010).

The assay concerns HepG2. Kind of assay: GSK_TCMDC: Percent inhibition of human HepG2 cell line. Test compounds present at 10uM. Format: functional.
Usually Inhibition stands for how much of the control response was suppressed. Read a low Inhibition as a weak effect. In turn, `CN(c1ccccc1)c1ccnc(NC(=N)Nc2ccc(Cl)cc2)n1` displayed an Inhibition of 30%.
In turn, `CSc1nccc(-c2ccc3ccnc(N)c3c2)n1` returned an Inhibition of 30%.
In turn, `COc1cccc(Nc2nc(C)cc(NCc3ccc(-n4ccnc4)cc3)n2)c1` displayed an Inhibition of 0%.
`CCOc1ccc(C(=O)Nc2cc(Br)c3c(c2)CNCC3)cc1Br.Cl` came in with an Inhibition of 18%.
`Cc1cc(C)c(C(=O)Nc2ccc3nc(C)cc(N)c3c2)c(C)c1.Cl` returned an Inhibition of 12%.
Consider `CCOc1ccc2c(=NN=Cc3cc(OC)c(OC)cc3OC)cc(C)[nH]c2c1`, for which the Inhibition is recorded as 24%.
With `CCc1cn2c3c(cc(C(=O)N[C@@H](Cc4ccccc4)[C@H](O)CNC4CCCCC4)cc13)N(CC)S(=O)(=O)CC2.O=CO`, the Inhibition was 8%.
The same measure for `CCOc1cc(C(=O)NCc2cc(Cl)cc(Cl)c2)ccc1-c1nc2cc(Cl)ccc2[nH]1`: 1%; for `Cl.Clc1ccc(OC2CCC(Cn3ccnc3)(c3ccc(Cl)cc3Cl)CC2)c(Cl)c1` (stereo not given): 4%; for `COCc1cc(C)nc2sc(C(=O)Nc3cc(C(C)(C)C)ccc3O)c(N)c12`: 0%.
The same measure for `Nc1ccc(-c2nc3cc(C4=N[C@H]5CCCC[C@H]5N4)ccc3o2)cc1[N+](=O)[O-]`: 16%; for `CN1CCCc2cc(NC(=O)c3cc(-c4ccc(Cl)cc4)cs3)ccc2C1.O=C(O)C(F)(F)F`: 15%.
`Nc1ccn([C@@H]2O[C@H](COC(c3ccccc3)(c3ccccc3)c3ccccc3)[C@@H](O)[C@@H]2O)c(=O)n1`: the Inhibition is 26%.
Regarding `CCOc1ccc(C2CCN(CCCCNC(=O)c3ccc(NC(=O)c4ccc(Cl)cc4)cc3)CC2)c(CC)c1`, the Inhibition came to 44%.
The same measure for `Cn1nc(-c2ccc(CNC3CCc4ccccc43)cc2)c2cnc(NCCN3CCCC3)nc21` (stereo not given): 21%.
In turn, `COc1ccccc1N1CCN(CCCCNC(=O)c2ccc(NC(=O)c3cc(Cl)cc(Cl)c3)cc2)CC1` registered an Inhibition of 9%.
Turning to `CC(=O)N(C)c1cccc(C(=O)Nc2cccc(-c3cccc(-c4nc5cccc(C)c5[nH]4)c3)c2)c1`, the Inhibition is recorded as 15%.
As to `Cc1ccc(NC(=O)c2ccc(NCCCN3CC(C)CC(C)C3)c([N+](=O)[O-])c2)cc1F` (stereo not given), the Inhibition is 18%.
`COc1ccccc1Cc1c(C)nc2nc(N)nc(N)c2c1C.Cl` displayed an Inhibition of 69%.
The compound `CCNC(=O)N1CCN(c2nc(-c3ccccc3)nc(COC)c2Cc2ccc(C)cc2)CC1` returned an Inhibition of 27%.
Regarding `CC(C)N1CCC(N(Cc2ccc(-c3ccc(C(F)(F)F)cc3)cc2)C(=O)Cn2c(CCc3cccc(F)c3F)nc(=O)c3cccnc32)CC1.O=C(O)C(O)C(O)C(=O)O`, the Inhibition was 100%.
`O=C(Nc1cccc(CN2CCCN(Cc3ncc[nH]3)CC2)c1)c1ccc(Cl)c(Cl)c1.O=C(O)C(F)(F)F` registered an Inhibition of 8%.
As for `COc1ccccc1CNC(=O)c1ccc(N2CCN(c3ccncc3)CC2)cn1.O=C(O)C(F)(F)F`, the Inhibition is 16%.
Compound `CCC(C)NC(=O)Nc1cccc(-c2cccc(-c3nc4cccc(C)c4[nH]3)c2)c1` (stereo not given) came in with an Inhibition of 3%.
With `O=C(Nc1cccc(C(F)(F)F)c1)c1ccc(S(=O)(=O)NCC2CCCN(CC3CCCCC3)C2)cc1.O=C(O)C(F)(F)F` (stereo not given), the Inhibition is on record as 26%.
With `COc1ccc(Nc2nc(NC3CCN(Cc4ccccc4)CC3)cc(-c3ccncc3)n2)cc1` the figure was 26%; with `COc1ccc(-c2cccc(NC(=O)c3cccc(C#N)c3)c2)cc1CN1CCC(O)CC1.O=C(O)C(F)(F)F`, 30%; with `Cc1cc(-c2cc(-c3ccc(OCCN(C)C)cc3)[nH]c2-c2ccc3c(c2)CCC3=NO)ccn1`, 0%.
On to `O=C(NC1CCN(Cc2ccccc2)CC1)c1cc(-c2ccncc2)c(-c2ccc(Cl)c(O)c2)o1.O=C(O)C(F)(F)F`, for which the Inhibition was determined as 9%.
Take `CN1CCC(N2CCN(CCOc3cc(NC(=O)/C=C/c4ccccc4Cl)ccc3Br)CC2)CC1.O=C(O)C(=O)O`: the Inhibition was 36%.
With `Cc1cccc2nc(-c3cccc(-c4cccc(NC(=O)c5cccnc5)c4)c3)[nH]c12` the figure was 28%; with `CCN(CC)CCN(Cc1ccc(-c2ccc(C(F)(F)F)cc2)cc1)C(=O)Cn1c(CCc2cc(F)ccc2F)nc(=O)c2ccccc21.O=C(O)C(O)C(O)C(=O)O`, 42%.
The same measure for `Cc1ccc(CN2CCN(Cc3cccc(NC(=O)c4ccc5ccccc5c4)c3)CC2)cc1C.O=C(O)C(F)(F)F`: 62%.
Compound `Cc1ccc(NC(=O)c2cc(Br)cc(N3CCCN(C)CC3)c2)cc1F.O=C(O)C(F)(F)F` displayed an Inhibition of 15%.
As to `Cc1cc(O)c(-c2ccc(Sc3ccc(Cl)cc3)cc2)c(C)n1`, the Inhibition turned out to be 0%.
